Only some compounds are listed: those with a hit (about 2.9% of all), similar ones and a draw of the others.
HEK293 cAMP cs: parental HEK293 cAMP activation (counter-screen); parental HEK293 CNG cAMP sensor, membrane potential fluorescence; 73,000 tested, 2.5% active; Potency, µM (series often up to 57.1 µM), inactives show at the highest dose activation, hits mostly activators; active = well fitted activation curve with a large enough effect; inconclusive = small, poorly fitted or top-dose-only effect; inactive = no such curve, though single readings can be large or run the other way; also: % of control where 0% means no effect; nearly all actives have a fitted effect of over 55% in size
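Parental HEK 293 cells stably expressing a cAMP-gated CNG channel were loaded with membrane potential dye containing 100 uM RO 20-1724 for 60 min. Compound added for 30 min; depolarization read as fluorescence intensity at 590 nm.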
TSHR agonist: activates the human thyroid stimulating hormone receptor; HEK293-CNG-TSHR cells (CNG channel as cAMP sensor), membrane potential dye, cAMP; Potency, µM (series often up to 57.1 µM), without a hit: at the top dose activation, actives largely listed as activators; 73,000 tested, 0.48% active; AID 926; active = well fitted activation curve with a large enough effect in the main read-out, with a control signal flat, not every such curve was filed as active; inconclusive = small, poorly fitted or top-dose-only effect, or a change in a side signal; inactive = no such curve, though single readings can be large or run the other way; % of control where 0% means no effect;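 also: the control signal comes from parental cells without the receptor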
Target sequence (P16473 whole entry, looked up): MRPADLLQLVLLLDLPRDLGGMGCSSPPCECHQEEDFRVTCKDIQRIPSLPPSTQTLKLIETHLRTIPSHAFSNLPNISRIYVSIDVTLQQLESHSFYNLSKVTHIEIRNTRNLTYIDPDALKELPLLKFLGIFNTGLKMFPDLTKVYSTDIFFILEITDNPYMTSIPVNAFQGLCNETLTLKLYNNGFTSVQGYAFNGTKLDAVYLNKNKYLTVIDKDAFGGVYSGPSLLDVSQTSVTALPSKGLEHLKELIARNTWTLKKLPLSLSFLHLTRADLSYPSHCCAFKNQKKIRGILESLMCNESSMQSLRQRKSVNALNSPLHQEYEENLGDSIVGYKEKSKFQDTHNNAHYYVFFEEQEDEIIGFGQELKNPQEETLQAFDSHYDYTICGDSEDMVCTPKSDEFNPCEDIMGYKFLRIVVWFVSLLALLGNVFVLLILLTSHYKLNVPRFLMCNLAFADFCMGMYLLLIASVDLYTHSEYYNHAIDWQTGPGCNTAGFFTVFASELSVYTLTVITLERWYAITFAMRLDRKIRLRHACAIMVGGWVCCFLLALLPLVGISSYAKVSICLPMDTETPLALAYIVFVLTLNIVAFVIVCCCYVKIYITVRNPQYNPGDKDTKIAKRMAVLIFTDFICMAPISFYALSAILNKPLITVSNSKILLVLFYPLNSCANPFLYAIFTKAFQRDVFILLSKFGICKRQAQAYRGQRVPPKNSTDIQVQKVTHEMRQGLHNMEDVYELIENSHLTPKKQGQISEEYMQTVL
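HEK 293 cells stably expressing TSHR and a modified CNG channel, with CNG-only parental cells as counterscreen, were preloaded 60 min at room temperature with membrane potential dye containing 100 uM RO 20-1724. Compound exposure was 30 min, and depolarization was read as fluorescence at 590 nm.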
The depositor's hits bear a star; ? = inconclusive; . = not tested or not shown; ! = a repeat was not active; [ ] = dose if it differs, or a comment. Potency is read from the fitted curve at half-maximal effect.

SMILES | HEK293 cAMP cs | TSHR agonist
Clc1ccc(C(c2nnnn2C2CCCC2)N2CCSCC2)cc1 (stereo unspecified) | 3.16µM* | ?
COc1cc(O)c2c(O)c3c(c4c2c1[C@@]1(C4)C(C)=CCCC1(C)C)[C@H](O)[C@@]1(O)CC(=O)C(C(N)=O)=C(O)[C@]1(O)C3=O | 12.9%[11.4 µM] | 5.8%[11.4 µM]
CC(C)C(=O)Nc1ccc(NC(=O)c2cc3ccccc3o2)cc1 | 7.3% | 4.8%
CCN1C(=O)[C@H]2[C@H]3[C@H](O)[C@H](O)C/C(=N/OC[C@@H](O)COCc4ccco4)[C@@H]3CC[C@@H]2C1=O | -1.8%[11.4 µM] | 1.2%[11.4 µM]
Cc1nc2c(c(=O)n1CCC1=CCCCC1)c1nc3ccccc3nc1n2/N=C/c1ccco1 | -25.5% | -46.0%
Cc1ccc2ccccc2c1[N+](=O)[O-] | -55.7% | ?
Cn1cc(S(=O)(=O)N2CCc3ccccc3C2)c(=O)n(C)c1=O | 7.2% | -6.9%
O=C(O)CSCCc1ccccc1 | 12.1%[11.4 µM] | 1.5%[11.4 µM]
O=C(COc1ccc(Cl)cc1)Nc1ccccc1N1CCOCC1 | 15.8µM* | ?
O=C(OCCOc1ccccc1Cl)c1ccc(-n2cnnn2)cc1 | 39.8µM* | ?
CC1=C(C(=O)OCc2ccccc2)C(c2ccc(C(C)(C)C)cc2)NC(=O)N1CCCCCC(=O)O (stereo unspecified) | 20µM* | ?
O=C(O)CCCc1ccc2ccc3ccccc3c2c1 | 11.9%[11.4 µM] | 3.4%[11.4 µM]
CC(=O)N1CCC2(CCCN(C(=O)Nc3cccc(F)c3)C2)CC1 | 9.7% | 6.0%
CN1CCN(CCCNN)CC1 | 5.3%[11.4 µM] | 12.9%[11.4 µM]
OC[C@@H]1NC[C@@H](O)[C@H]1O | -7.6% | 10.7%
CCCCC(CC)COCC1CO1 (stereo unspecified) | -0.1% | 2.5%
Cc1noc(C)c1COC(=O)CCCOc1ccc(Cl)cc1Cl | 29.6% | 25.8%
CC(=O)Nc1ccc2c(c1)/C(=C/c1ccc([N+](C)(C)C)cc1)c1ccccc1-2 | -2.4%[11.4 µM] | -3.9%[11.4 µM]
Cn1c(=O)c(-c2ccccc2)nc2cnc(OCc3ccccc3)nc21 | 17.1% | 7.7%
O=C(CCC(=O)N(CC(=O)NC1CCCCC1)Cc1ccco1)Nc1nccs1 | 16.2% | 12.1%
CCOC(=O)CCN(Cc1cccs1)S(=O)(=O)c1ccc(F)cc1 | 12.6µM* | ?
Cc1cc(C)c(/C=C2/C(=O)Nc3ccccc32)[nH]1 | 1.58µM* | ?
O=C(Nc1ccccc1)c1cc([N+](=O)[O-])ccc1Cl | -31.2% | ?
CCOC(=O)c1cnc(N(C)C)nc1SC(=N)N | 7.3%[11.4 µM] | -1.4%[11.4 µM]
Cc1c(-c2ccccc2)nc2ccccc2c1C(=O)O | 7.1% | .
SMILES | HEK293 cAMP cs | TSHR agonist
COc1ccccc1-c1noc(-c2ccncc2)n1 | 7.7% | 3.1%
COc1ccc2nc(NCN3C(=O)c4ccccc4C3=O)sc2c1 | -4.2%[11.4 µM] | 4.0%[11.4 µM]
Cc1cc(N2CCOCC2)nc(SCC(=O)c2ccccc2)n1 | 16.0% | 0.4%
CC(CN(C)C)NC(=O)c1ccc(Cc2nc3ccccc3[nH]2)cc1 (stereo unspecified) | -8.6% | 1.8%
CCC(=O)Nc1ncnc2ncn(C(=O)CC)c12 | 1.9%[11.4 µM] | -3.1%[11.4 µM]
CN(C)Cc1ccccc1-c1nccc(N(C)Cc2ccco2)n1 | 31.6µM* | ?
O=C(O)C/C(=C\c1ccccc1)C(=O)O | -1.8%[11.4 µM] | -3.7%[11.4 µM]
CC(=O)C1=C(O)C(=O)N(CCc2c[nH]c3ccccc23)C1c1ccco1 (stereo unspecified) | -0.4% | 0.6%
CCOC(=O)c1ccc(NC(=O)c2cc3ccccc3o2)cc1 | 25.1µM* | ?
CC(=O)[C@H](CC(C)C)NC(=O)[C@@H](CC(C)C)NC(=O)[C@H](CC(C)C)NC(=O)OCc1ccccc1 | 25.1µM* | ?
Cc1nn(-c2ccccc2)c2sc(C(=O)N3CCCCC3)cc12 | 23.9% | 27.8%
Cc1noc(C)c1-c1nc(NCc2ccccc2)c2ccccc2n1 | 25.1µM* | ?
Cc1nn(-c2ccccn2)c2nc(-c3cccs3)cc(C(=O)N3CCOCC3)c12 | 15.3% | 3.16µM*
Cc1cc(C2(c3cc(C)c(O)cc3C)OS(=O)(=O)c3ccccc32)c(C)cc1O | 28.1% | 2.5%
COC(=O)c1ccccc1NC(=O)COc1ccccc1 | 31.6µM* | ?
O=C(NC1CCCC1)c1cc(-c2cccs2)on1 | 26.1% | 3.4%
CCOc1ccc(NC(=O)C2CCCN(S(=O)(=O)c3c(C)n[nH]c3C)C2)cc1 (stereo unspecified) | -6.4% | 1.5%
COc1ccc2[nH]cc(CCNc3ncncc3-c3ccccc3OC)c2c1 | 3.16µM* | ?
COCCn1c(=O)c(CCc2ccccc2)nc2cnc(OC)nc21 | 25.0% | .
O=C(Cn1nc(C(F)(F)F)c2c1CCCC2)Nc1ccc2c(c1)OCO2 | 9.5% | 2.3%
COc1ccc(-c2cc(C(=O)N3CCCc4ccccc43)no2)cc1OC | 25.1µM* | ?
O=C(O)CCc1ccc(-c2ccc(Br)cc2)o1 | 3.98µM* | ?
S=C1SCN(C2CCCCCCCCCCC2)CN1C1CCCCCCCCCCC1 | -16.5%[11.4 µM] | -8.0%[11.4 µM]
C=CCc1cccc(C2C(C)CCC3C(=O)N4C(Cc5c([nH]c6ccccc56)C4c4cc(OC)c(OC)c(OC)c4)C(=O)N32)c1 (stereo unspecified) | -1.7%[11.4 µM] | -0.6%[11.4 µM]
CCCn1c(SCC(=O)Nc2ccccc2N2CCCCC2)nc2c1c(=O)n(C)c(=O)n2C | 1µM* | ?
SMILES | HEK293 cAMP cs | TSHR agonist
CO[C@H]1COC(=O)C/C=C\[C@H](C)[C@@H](NS(=O)(=O)c2ccc(C)cc2)COC(=O)CCC[C@@H]1C | 9.1%[11.4 µM] | 13.4%[11.4 µM]
COC(=O)NC(c1cccc(C)c1)[C@]1(C(C)=O)CCOC1=O (stereo partly specified) | 13.0%[11.4 µM] | 2.9%[11.4 µM]
CS(=O)(=O)Nc1cccc(-c2nc(NCc3ccccc3)c3ccccc3n2)c1 | 25.1µM* | ?
O=C(c1cc(-c2ccc3c(c2)OCO3)on1)N1CCOCC1 | 3.4% | 0.8%
CC1CCC2C(=O)N3C(CCC(C)C3c3ccccc3Br)C(=O)N2C1c1ccc(C#CCN(C)C)cc1 (stereo unspecified) | -0.3%[11.4 µM] | 21.5%[11.4 µM]
COc1ccc(-c2cc(C(F)(F)F)nc(NCc3ccco3)n2)cc1OC | 10µM* | ?
COc1ccc(O[C@H]2C=C[C@@H](c3ccccc3)O[C@H]2COC(=O)CC/C(C)=N\OC[C@@H](O)COCc2ccco2)cc1 | 21.3%[11.4 µM] | 5.3%[11.4 µM]
COc1cccc(-c2nccc(NCCc3c[nH]c4ccc(OC)cc34)n2)c1 | -20.5% | 4.5%
Cc1cc(C)c(C#N)c(SCC(=O)CC(=O)OC(C)C)n1 | 25.1µM* | ?
O=C(Nc1cccc(C(F)(F)F)c1)C1CCCN(c2ncccn2)C1 (stereo unspecified) | 25.1µM* | ?
O=C(Nc1ccccc1)N1CCCC2(CCN(C(=O)c3cc(C(F)(F)F)cc(C(F)(F)F)c3)CC2)C1 | 29.8% | 25.1µM*
COC(=O)c1ccc(NC(=O)CSc2nnc(COc3ccc4c(c3)CCCC4)o2)cc1 | -3.3% | -1.6%
CO[C@@H]1COC(=O)CCC[C@@H](C)[C@H](OC)COC(=O)[C@H](Cc2ccccc2)NC(=O)C/C=C\[C@H]1C | 20.4%[11.4 µM] | 2.3%[11.4 µM]
O=C(OCC(=O)N1CCCCC1)c1cc2ccccc2cc1O | 11.7% | 1.2%
CC(=O)c1ccc(C2C=CC(Oc3ccc(F)cc3C)C(CO)O2)cc1 (stereo unspecified) | -0.3%[11.4 µM] | -5.4%[11.4 µM]
Clc1ccc(Cn2nnc(-c3ccc(CN4CCOCC4)cc3)n2)cc1 | 31.6µM* | ?
COC(=O)c1ccccc1NC(=O)CC#N | 11.1% | 8.4%

From PubChem
